Measured values published in PubChem BioAssay AID1159580 (chemical genetic matrix, 2015).
Values joined by “and” are separate entries in the source; they are usually repeats but may differ in a detail not shown here. Equal values may be shown once. The campaign covered roughly 5,500 compounds. About 2,000 (36%) were called active. Inconclusive results (about 18%) are left out. No stated cut-off is given here; in the data, active means normalized growth mostly below about 0.91 (no sharp cut-off); inconclusive means no clear call, values can overlap the other calls; inactive means mostly above about 0.92. The list shows a part of the results.

Assay: chemical genetic growth profiling, strain panel (AID 1159580);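 further: tested at 20 µM; growth read once vehicle control cultures reached saturation at 30 °C; 1 = growth at the plate median or of vehicle wells; lower values mean less growth of the strain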
Conditions: S. cerevisiae deletion strains, growth OD

Measured: normalized growth

NCCc1cnc[nH]1
inactive: locus YAL021C, strain ccr4, active compounds read low 1.01 | locus YAL026C, strain drs2, active compounds read low 1.01 | locus YAL030W, strain snc1, active compounds read low 1.01 | locus YAL040C, strain CLN3, active compounds read low 0.978 | locus YBL061C, strain skt5, active compounds read low 1.02 | locus YBR009C, strain hhf1, active compounds read low 1 | locus YBR021W, strain FUR4, active compounds read low 1 | locus YBR023C, strain chs3, active compounds read low 1.02 | locus YBR171W, strain sec66, active compounds read low 1.03 | locus YBR229C, strain ROT2, active compounds read low 1.01 | locus YBR231C, strain swc5, active compounds read low 0.976 | locus YBR279W, strain paf1, active compounds read low 1.02 | locus YCL011C, strain gbp2, active compounds read low 1.03 | locus YCL016C, strain dcc1, active compounds read low 1.01 | locus YCL029C, strain bik1, active compounds read low 1.01 | locus YCL061C, strain MRC1, active compounds read low 1.02 | locus YCL069W, strain vba3, active compounds read low 1.01 | locus YCR088W, strain abp1, active compounds read low 1.01 | locus YDL005C, strain med2, active compounds read low 1.02 | locus YDL035C, strain GPR1, active compounds read low 0.988 | locus YDL040C, strain nat1, active compounds read low 1.02 | locus YDL074C, strain BRE1, active compounds read low 1 | locus YDL101C, strain DUN1, active compounds read low 1.01 | locus YDL185W, strain tfp1, active compounds read low 1.02 | locus YDL192W, strain arf1, active compounds read low 1.03 | locus YDR001C, strain nth1, active compounds read low 1.01 | locus YDR069C, strain doa4, active compounds read low 0.993 | locus YDR101C, strain arx1, active compounds read low 0.997 | locus YDR137W, strain rgp1, active compounds read low 1.03 | locus YDR159W, strain sac3, active compounds read low 0.995 | locus YDR162C, strain NBP2, active compounds read low 0.998 | locus YDR195W, strain ref2 0.994 | locus YDR297W, strain sur2, active compounds read low 1.04 | locus YDR318W, strain mcm21, active compounds read low 1.02 | locus YDR334W, strain swr1, active compounds read low 1.02 | locus YDR335W, strain msn5, active compounds read low 1.02 | locus YDR363W, strain ESC2, active compounds read low 0.998 | locus YDR388W, active compounds read low 1.01 | locus YDR392W, strain spt3, active compounds read low 1 | locus YDR502C, strain sam2, active compounds read low 1.01 | locus YEL003W, strain gim4, active compounds read low 1.03 | locus YEL037C, strain rad23, active compounds read low 1.02 | locus YEL061C, strain CIN8 (second series), active compounds read low 1.02 | locus YEL061C, strain CIN8, active compounds read low 0.995 | locus YER002W, strain NOP16, active compounds read low 0.994 | locus YER015W, strain faa2, active compounds read low 1.01 | locus YER016W, strain bim1, active compounds read low 1 | locus YER110C, active compounds read low 1.02 | locus YER111C, strain swi4, active compounds read low 1.02 | locus YER155C, strain BEM2 (second series), active compounds read low 1.03 | locus YER155C, strain BEM2, active compounds read low 1.01 | locus YER167W, strain BCK2, active compounds read low 0.989 | locus YFR010W, strain ubp6, active compounds read low 1.01 | locus YGL078C, strain dbp3, active compounds read low 1.02 | locus YGL086W, strain mad1, active compounds read low 1 | locus YGL167C, strain pmr1, active compounds read low 1.01 | locus YGL173C, strain kem1, active compounds read low 1 | locus YGL227W, strain vid30, active compounds read low 1.01 | locus YGL240W, strain doc1, active compounds read low 1.01 | locus YGL248W, strain PDE1, active compounds read low 1.01 | locus YGL253W, strain hxk2, active compounds read low 1.01 | locus YGR078C, strain PAC10, active compounds read low 1 and 0.997 | locus YGR135W, strain pre9, active compounds read low 1.02 | locus YGR252W, strain gcn5, active compounds read low 1.04 | locus YHR013C, strain ard1, active compounds read low 1.06 | locus YHR027C, strain rpn1, active compounds read low 1.01 | locus YHR030C, strain SLT2, active compounds read low 0.985 and 1 | locus YHR079C, strain IRE1 (second series), active compounds read low 1.01 | locus YHR079C, strain IRE1, active compounds read low 1.03 | locus YHR094C, strain hxt1, active compounds read low 1.01 | locus YHR129C, strain ARP1, active compounds read low 1.01 | locus YHR142W, strain chs7, active compounds read low 1.01 | locus YHR200W, strain rpn10, active compounds read low 1.02 | locus YIL066C, strain RNR3, active compounds read low 1.01 | locus YIL073C, strain SPO22, active compounds read low 1.03 | locus YIL125W, strain kgd1, active compounds read low 1.02 | locus YIR030C, strain dcg1, active compounds read low 1.01 | locus YJL092W, strain hpr5, active compounds read low 1.02 | locus YJL095W, strain BCK1 (second series), active compounds read low 1.02 | locus YJL095W, strain BCK1, active compounds read low 1.01 and 0.999 | locus YJL115W, strain asf1, active compounds read low 1.02 | locus YJL129C, strain trk1, active compounds read low 1.03 | locus YJL134W, strain LCB3, active compounds read low 0.995 | locus YJL154C, strain vps35, active compounds read low 1.03 | locus YJL164C, strain tpk1, active compounds read low 1.02 | locus YJL166W, strain qcr8, active compounds read low 1.03 | locus YJL168C, strain set2, active compounds read low 1.01 | locus YJL187C, strain SWE1 (second series), active compounds read low 1 | locus YJL187C, strain SWE1, active compounds read low 1.01 | locus YJR043C, strain POL32, active compounds read low 1
